TDP1 cell CPT – growth inhibition of DT40 Tdp1-/-;hTDP1 cells with camptothecin (screen for TDP1 inhibitors); AID 686979; Potency, µM (series often up to 46.2 µM), inactives show top-dose activity change, negative = growth inhibition, hits mostly inhibitors; chicken DT40 Tdp1-/-;hTDP1 cells + 20 nM CPT, ATP luminescence, 48 h; 420,000 compounds, 12% hits; also: potency is read from the fitted curve at half-maximal effect; nearly all actives have a fitted effect of over 55% in size
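Chicken DT40 Tdp1-/- cells complemented with human TDP1, 400 cells/well, exposed to compounds plus 20 nM camptothecin for at least 48 h at 37 C; viability read as ATP content by CellTiter-Glo luminescence.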
DT40 TDP1 no CPT – qHTS for Inhibitors of human tyrosyl-DNA phosphodiesterase 1 (TDP1): qHTS in cells in absence of CPT; DT40 Tdp1-/- hTDP1 cells, no CPT, ATP luminescence, 48 h; Potency, µM (top dose mostly 46.2 µM), for the others: top-dose activity change, negative = growth inhibition, hits mostly inhibitors; 420,000 compounds, 15% hits; AID 686978, 2013; also: potency is read from the fitted curve at half-maximal effect; nearly all actives have a fitted effect of over 55% in size
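A cellular qHTS used chicken DT40 cells lacking endogenous Tdp1 but carrying stably transfected human TDP1. Compounds were applied without camptothecin, and cell growth kinetics were judged by ATP-dependent luminescence after ≥48 hr.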
ELG1 repair inh – blocks ELG1-dependent DNA repair in HEK293T cells; Potency, µM (highest dose often 46.1 µM), for the others: top-dose activity change, negative = inhibition, hits mostly inhibitors; 330,000 compounds, 2.3% hits; HEK293T ELG1-luciferase reporter, luminescence, 16 h; DNA damage induced by 5-fluorouridine; also: potency is read from the fitted curve at half-maximal effect; nearly all actives have a fitted effect of over 55% in size
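Step one: seed 2,000 cells per well. Step two: pin-transfer compound or DMSO alongside 5-fluorouridine. Step three: incubate 16 hr, 37 °C, 5% CO2. Step four: add ONE-Glo, wait 30 min, read luminescence.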
HT1080-NT tox – kills 2HG-producing HT-1080-NT fibrosarcoma cells | HT-1080-NT fibrosarcoma viability, CellTiter-Glo ATP luminescence, 48 h | Potency, µM (top dose mostly 46.1 µM), without a hit: at the top dose activity, negative = less viability, usual class: cytotoxic | 360,000 compounds, 1.6% hits | AID 686970;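 also: NT is the 2HG producing partner of a matched IDH1 knockdown line; potency is read from the fitted curve at half-maximal effect; 0% = DMSO-treated cells and -100% = media-only wells without cells; nearly all actives have a fitted effect of over 55% in size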
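Compounds were tested in concentration-response format on HT-1080-NT cells for 48 hours at 37 degrees C. Cell viability came from CellTiter-Glo luminescence; curves were classified by r2, response magnitude and activity.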
HT1080 IDH1KD tx – HT-1080 IDH1 knockdown cell toxicity (counter line); AID 686971; Potency, µM (top dose mostly 46.1 µM), inactives show at the highest dose activity, negative = toxicity, actives largely listed as cytotoxic; HT-1080 IDH1 knockdown viability, ATP luminescence, 48 h; 360,000 compounds, 2% hits;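 also: potency is read from the fitted curve at half-maximal effect; 0% = DMSO wells and -100% = cell-free medium wells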
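After a 2 h attachment period, IDH1KD HT-1080 cells took pin-transferred compound for 48 h at 37 °C; ATP-based luminescence after 10 min room-temperature reagent incubation reported viability.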
IL1B secr inh – inflammasome signaling inhibition, IL-1 beta readout | THP-1 LPS/ATP IL-1B secretion, AlphaLISA, 16 h; stronger effect = lower value | activity change, % at 57.5 µM | 360,000 compounds, 4.7% hits | AID 743279; in the data active = activity change below about -50%; inconclusive = mostly about -30% to -49%
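THP-1 cells pretreated 1 hr with compounds (up to 57.5 uM final), then stimulated with LPS (250 ng/mL final) plus ATP (1.25 mM final); secreted IL-1B measured by AlphaLISA after 16 hr, decreased signal indicating inhibition.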
An asterisk follows results filed as active; ? = inconclusive; / = no result given. Hits are enriched below; roughly 19% of the tested compounds scored in any of these assays. Unless noted, calls follow the shape of the dose curve; as a rule, active = well fitted curve in the direction sought with a large enough effect; inconclusive = small, poorly fitted or top-dose-only effect, or another doubt; inactive = no such curve, though single readings can be large; an effect the other way counts as inactive or inconclusive. Unless noted, % is scaled to controls: 0 for no effect and ±100 for the full control effect.

SMILES | TDP1 cell CPT | DT40 TDP1 no CPT | ELG1 repair inh | HT1080-NT tox | HT1080 IDH1KD tx | IL1B secr inh
CC(=O)CSc1nnc2[nH]c(=O)cc(N)n12 | 2% | 0% | / | / | / | /
CCOC(=O)[C@]12CCCC=C1N(Cc1cccc3ccccc13)C(=O)[C@H](CC(=O)N1CCCCC1)C2 | 18µM* | 26µM* | / | -21% | -11% | -23
O=C(COc1cccc(Cl)c1)NCC(c1cccs1)N1CCOCC1 (stereo unspecified) | -28% | -20% | ? | 3% | -1% | 17
CCOCCn1c(CN(Cc2ccccc2)Cc2ccccc2)nc2c1c(=O)n(C)c(=O)n2C | ? | ? | 18µM* | -20% | -3% | 12
CCN(CC(=O)Nc1cccc(OC)c1)C(=O)c1ccc(C)s1 | -13% | -23% | -12% | -4% | -2% | 12
COCCNc1nc(CSc2ccccc2)nc2sc(C)c(C)c12 | ? | ? | ? | -9% | -15% | 0
CCOc1cc(C=NNC(=O)N(c2ccccc2)c2ccccc2)ccc1O | 29µM* | 16µM* | / | ? | ? | -16
Cc1ccc2c(c1)cc1c(=O)n(CC(=O)NC3CCCCC3)nc(C)n12 | -10% | -14% | / | / | / | /
CC1CCN(S(=O)(=O)c2ccc(C(=O)Nc3nc4ccc(F)cc4s3)cc2)CC1 | ? | -30% | / | / | / | /
O=C(CCCCn1c(=O)[nH]c2ccsc2c1=O)N1CCN(c2cccc(Cl)c2)CC1 | 16µM* | 13µM* | / | / | / | /
O=C(CCN1CCOCC1)N/N=C/c1cc(Br)cc(Br)c1O | 6.5µM* | 18µM* | ? | ? | ? | 104
O=C(N/N=C/c1cccnc1)c1cc(-c2ccc(Br)cc2)nc2ccccc12 | 12µM* | 8.2µM* | 13µM* | ? | ? | ?
CC(C)CC(CO)N1CCN(C(=O)c2cccc(Cl)c2)CCC1=O (stereo unspecified) | -16% | -16% | / | ? | -5% | -14
CN(C)S(=O)(=O)c1ccc(Cl)c(C(=O)NNC(=O)c2ccc3c(c2)OCO3)c1 | -19% | ? | -2% | 1% | 0% | -9
COc1ccc(NC(=O)c2cc3n(n2)C(C(F)(F)F)CC(c2ccco2)N3)cc1 (stereo unspecified) | -22% | ? | -17% | -51% | -43% | ?
N#CC1=C(N)OC2=C(CCc3ccccc32)C1c1ccccc1Cl (stereo unspecified) | 4.6µM* | 4.6µM* | ? | 7.3µM* | 4.6µM* | -73*
CCN(CC)CCOC(=O)c1ccc(Nc2c3c(nc4ccccc24)CCC3)cc1 | ? | 18µM* | / | / | / | /
C=CC[C@H](CC(=O)N(CCO)Cc1ccccc1)C(=O)N[C@H](COC(=O)[C@@H](CC=C)CC(=O)OC(C)(C)C)Cc1c[nH]c2ccccc12 | 23µM* | 16µM* | ? | ? | ? | -65*
CCc1ccc(CNC(=O)Cn2nc(-c3ccccc3)ccc2=O)cc1 | -17% | -11% | 6% | -8% | -17% | -87*
COc1ccc(-c2cc(C(=O)N3CCCCCC3)c3ccccc3n2)cc1 | ? | ? | 1% | -9% | -16% | -6
O=C(CC1SC(=Nc2ccccc2)N(CCc2c[nH]c3ccccc23)C1=O)Nc1ccccc1F (stereo unspecified) | ? | ? | -20% | ? | 21µM* | -80*
O=C(CN1CCOCC1)Nc1ccc(Cl)c(Cl)c1 | -5% | -6% | 2% | 1% | 0% | 28
O=C(c1ccc(N2CCN(C(=O)c3ccccc3Br)CC2)cc1)c1cccc(F)c1 | 16µM* | 26µM* | ? | -24% | ? | -23
CN(C)C(=O)Cn1c(SCC(=O)NC2CCCCC2)nc2ccccc21 | -23% | -9% | 6% | 2% | 9% | 11
CC1CCN(C(=O)CCC(=O)Nc2nnc(C3CCCCC3)s2)CC1 | ? | -2% | 13% | 12% | 13% | 57
SMILES | TDP1 cell CPT | DT40 TDP1 no CPT | ELG1 repair inh | HT1080-NT tox | HT1080 IDH1KD tx | IL1B secr inh
COc1ccc(C(C)=O)cc1Cn1c(C)c(C(=O)NCCC#N)sc1=O | 3% | ? | / | 11% | 25% | -16
CCCCCN(C(=O)CCC(=O)OCC(=O)c1ccc(C(C)CC)cc1)c1c(N)n(CCCC)c(=O)[nH]c1=O (stereo unspecified) | ? | ? | -8% | ? | -14% | -68*
Cc1cc(O)cc(O)c1-c1onc(C(F)(F)F)c1-c1cscn1 | 18µM* | 10µM* | ? | -13% | -17% | -14
O=C1NC(c2cccc3ccccc23)Nc2ccc(Cl)cc21 (stereo unspecified) | 0.46µM* | 0.58µM* | / | 0.58µM* | 0.52µM* | 1
CC(/C=C/c1ccc2c(c1)OCO2)=N\NC(=O)c1cccc([N+](=O)[O-])c1 | 21µM* | 15µM* | ? | 6% | -4% | -8
O=S(=O)(c1ccc(N2CC=C(c3ccccc3)CC2)nc1)N1CCCC1 | 16µM* | 18µM* | ? | ? | ? | -93*
COCCNC(=O)c1ccc2c(c1)N(Cc1ccc(C(F)(F)F)cc1)C(=O)c1ccccc1S2 | 16µM* | ? | / | / | / | /
Cc1ccc(C)c(OCC(=O)NCC(c2ccco2)N2CCCCC2)c1 (stereo unspecified) | ? | ? | 0% | 7% | -13% | -23
CC(C)=CCOc1c2ccoc2c(OCC=C(C)C)c2oc(=O)ccc12 | ? | ? | 23µM* | ? | -14% | 36
c1cnc2[nH]ccc2c1 | -1% | -4% | / | / | / | /
Cc1ccc(C(=O)CCS(=O)(=O)c2ccc(Br)cc2)cc1 | 5.2µM* | 5.2µM* | 4% | 5% | 3% | ?
O=S1(=O)C[C@@H](N2CCC(Cc3ccccc3)CC2)[C@H](COCc2ccccc2)N1 | 18µM* | 23µM* | / | -5% | 0% | 18
COc1ccc(/C=N/n2cc(-c3ccc(OC)cc3)nc2N)cc1 | ? | ? | -1% | 2% | 24% | -9
CCOc1ccccc1NC(=O)N1CCC(N2CCN(Cc3ccccc3)C(=O)C2=O)CC1 | -16% | 2% | / | / | / | /
COc1ccc(CNC(=O)CN(C(=O)CCC(=O)Nc2nccs2)c2cccc(C)c2)cc1 | ? | ? | -16% | ? | ? | 17
CN(C)c1ccc(CNC(=O)Cc2ccc(NC(=O)N3CCCCc4ccccc43)cc2)cc1 | ? | 21µM* | / | / | / | /
Cn1cc(-c2nc3cncnc3n(C3CC3)c2=O)c2ccccc21 | -5% | 4% | / | / | / | /
NC(=O)[C@@H]1CC2(CC(c3cccc(NC(=O)CC(c4ccccc4)c4ccccc4)c3)=NO2)CN1C(=O)COc1ccc(Cl)cc1 (stereo partly specified) | 18µM* | ? | 13µM* | -22% | -9% | ?
CC(Sc1nnc2ccc3ccccc3n12)C(=O)Nc1ccc(Cl)cc1 (stereo unspecified) | 15µM* | ? | / | / | / | /
